Here are results for 20 molecules from PubChem BioAssay.

Assay [1] in a line: liver-stage malaria parasite growth inhibition, primary screen, cell-based, HepG2, luciferase luminescence, HepG2 viability (AID 624349; in the data active = parasite load remaining mostly below about 12%, no sharp cut-off; inactive = mostly above about 10%;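 also: 100% = mean of DMSO negative control wells on the same plate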). The conditions noted are these: P. berghei liver stage in HepG2, luciferase luminescence, concentration not given here; parasite load remaining: stronger effect = lower value; viability: measured here: HepG2 viability without parasites.
Assay [2] can be described thus: sensitizers of A549 cells to miR-34 induction, primary screen, imaging, A549 dox-inducible miR-34, nuclei and caspase counts (AID 1347080). The conditions noted are these: A549 miR-34 inducible, Hoechst nuclei count, 48 h.
The nature of assay [3]: survival rescue of mitochondrial mutant cells in low glucose, primary screen, MELAS cybrids, Rieske KO mouse fibroblasts, CellTiter-Glo (AID 1508586;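 active = mean z-score across replicates of 1.96 or higher in either the MELAS or the Rieske mutant cell line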;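 also: z relative to plate mean and SD of compound and empty wells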).
Assay [4] in a line: viability rescue of complex I mutant cybrids, primary screen, cell-based, galactose medium, ATP luminescence (AID 1645843;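 active = z-score of at least 1.8 in each of two replicates, scored against plate mean and spread of sample wells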;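 also: positive z means more ATP and so rescue of galactose-driven cybrid death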). The conditions noted are these: complex I mutant cybrid cells, 72 h, stronger effect = higher value.
The nature of assay [5]: hESC survival regulators, cell-based (AID 493140; call rule not given here;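 also: cells exposed to compounds for four days before counting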). The conditions noted are these: human embryonic stem cell survival screen; stronger effect = higher value.
Assay [6] deals with Mitogen-activated protein kinase 7 (Homo sapiens) (UniProt Q13164). Put plainly: ERK5 transactivation activators in reporter cells, primary screen, cell-based, HTS (AID 1508626;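 active = luciferase signal above three times the same-plate solvent-only control wells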;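 also: luciferase driven by Gal4-ERK5 fusion binding five Gal4 sites before minimal TATA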). The conditions noted are these: HeLa Gal4-ERK5 transactivation, 18 h, at 5 µM, stronger effect = higher value.
Setting [7] is: measured here: relative caspase fold change +Dox/-Dox.
The mark [8] stands for this setting: measured here: total cells with miR-34 induction, stronger effect = lower value.
The mark [9] stands for this setting: measured here: total cells without miR-34 induction.
[10] abbreviates: MELAS cybrid survival, CellTiter-Glo 48 h, stronger effect = higher value.
[11] abbreviates: Rieske KO mouse fibroblast survival, CellTiter-Glo 72 h.
[12] abbreviates: stronger effect = lower value, cell number ratio, induced over uninduced.

“And” between values parts separate entries of the source, which are not always exact repeats. Equal entries are not always repeated. The source made the active and inactive calls.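 The calls were made as follows, unless noted: active = compounds whose cell count with miR-34 switched on is under 0.7 times the count with it off; inactive = the rest.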

Sequence of Mitogen-activated protein kinase 7 (Homo sapiens) (Q13164 whole entry, looked up, the tested form may be a part): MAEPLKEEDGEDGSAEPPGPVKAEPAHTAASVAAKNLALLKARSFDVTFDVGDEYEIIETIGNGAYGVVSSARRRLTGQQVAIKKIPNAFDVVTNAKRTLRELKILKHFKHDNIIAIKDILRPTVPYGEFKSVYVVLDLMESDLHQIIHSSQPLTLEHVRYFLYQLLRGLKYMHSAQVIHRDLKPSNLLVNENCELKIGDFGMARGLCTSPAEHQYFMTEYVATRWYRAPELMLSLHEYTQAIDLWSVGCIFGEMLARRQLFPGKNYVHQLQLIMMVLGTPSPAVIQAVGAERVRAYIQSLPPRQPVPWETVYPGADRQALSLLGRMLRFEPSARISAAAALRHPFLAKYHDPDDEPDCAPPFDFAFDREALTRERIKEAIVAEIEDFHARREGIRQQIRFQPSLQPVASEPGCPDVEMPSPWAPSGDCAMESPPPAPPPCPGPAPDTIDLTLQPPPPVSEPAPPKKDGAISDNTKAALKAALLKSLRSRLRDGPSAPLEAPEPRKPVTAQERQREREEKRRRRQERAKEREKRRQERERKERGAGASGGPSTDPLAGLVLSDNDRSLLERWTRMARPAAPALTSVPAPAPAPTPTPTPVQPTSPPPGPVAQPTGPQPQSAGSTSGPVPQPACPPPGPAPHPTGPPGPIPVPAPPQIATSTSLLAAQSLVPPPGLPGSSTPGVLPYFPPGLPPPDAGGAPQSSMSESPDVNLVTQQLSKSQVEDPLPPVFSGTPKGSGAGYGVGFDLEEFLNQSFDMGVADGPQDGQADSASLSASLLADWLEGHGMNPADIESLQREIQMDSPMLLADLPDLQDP

In the case of `CC[C@@]1(O)C(=O)OCc2c1cc1n(c2=O)Cc2cc3c(O)cccc3nc2-1`, the parasite load remaining in assay [1] was 25.4% (inactive). Moreover, the viability in assay [1] is 34%. Also, the fold change in assay [2] (stronger effect = lower value) is 0.938 (inactive) and 1.02 (inactive); in assay [2] (setting [7]), 0.873 and 1. In addition, the cell count in assay [2] (setting [8]) was 1030 and 1460; in assay [2] (setting [9]) it was 1100 and 1430. Moreover, the z-score was -1.16 (inactive) in assay [3] (setting [10]), -0.93 in assay [3] (setting [11]) and -2.13 (inactive) in assay [4].

Regarding `N#Cc1cnn(-c2ccc(Cl)cc2)c1N`, the fold change in assay [2] (stronger effect = lower value) is 0.852 (inactive); in assay [2] (setting [7]) it was 1.03. Also, the cell count worked out at 8030 in assay [2] (setting [8]) and 9420 in assay [2] (setting [9]). Besides, the z-score is -0.167 (inactive) in assay [3] (setting [10]), -0.085 in assay [3] (setting [11]) and 0.29 (inactive) in assay [4].

For `CC1=C(C(=O)Nc2ccccc2)SCCO1`, the fold change in assay [2] (stronger effect = lower value) was 0.865 (inactive); in assay [2] (setting [7]) it was 0.79. Besides, the cell count in assay [2] (setting [8]) worked out at 8550; in assay [2] (setting [9]), 9880. Moreover, the z-score was 0.971 (inactive) in assay [3] (setting [10]), -0.224 in assay [3] (setting [11]) and -0.385 (inactive) in assay [4].

`C[C@]12CCC(O)CC1=CC[C@@H]1[C@H]2CC[C@]2(C)C(=O)CC[C@@H]12` (stereo not given in full): the results for the fold change in assay [2] (stronger effect = lower value) and in assay [2] (setting [7]) were 0.867 (inactive) and 0.858, respectively. Also, the cell count in assay [2] (setting [8]) is 8270; in assay [2] (setting [9]), 9530. Besides, the z-score in assay [3] (setting [10]) is -0.412 (inactive); in assay [3] (setting [11]) it was 0.289.

For `COc1cc(-n2c(=S)[nH]c3ccccc3c2=O)c(Cl)cc1Cl`, the fold change in assay [2] (stronger effect = lower value) was 0.878 (inactive); in assay [2] (setting [7]), 0.323. For the same molecule, the cell count in assay [2] (setting [8]) worked out at 6620; in assay [2] (setting [9]), 7540. The figures for the z-score in assay [3] (setting [10]) and in assay [3] (setting [11]) were 0.632 (inactive) and 1.12, respectively.

Consider `c1cc2c(cc1C1OC[C@H]3C(c4ccc5c(c4)OCO5)OC[C@H]13)OCO2` (stereo not given in full), for which the fold change in assay [2] (setting [12]) was 0.925 (inactive); in assay [2] (setting [7]), 0.861. For the same molecule, the values for the cell count in assay [2] (setting [8]) and in assay [2] (setting [9]) were 8900 and 9620, respectively. Besides, the results for the z-score in assay [3] (setting [10]) and in assay [3] (setting [11]) were -0.349 (inactive) and 0.747, respectively.

For the molecule `COc1cccc2ncn(Cc3cn4ccccc4n3)c(=O)c12`, the fold change in assay [2] (setting [12]) is 0.944 (inactive); in assay [2] (setting [7]), 1.17. Moreover, the cell count in assay [2] (setting [8]) is 9180; in assay [2] (setting [9]), 9730. For the same molecule, the z-score in assay [3] (setting [10]) is -0.241 (inactive); in assay [3] (setting [11]) it was -0.636; in assay [4], -0.6 (inactive).

In the case of `Oc1ccc2c3c1O[C@H]1c4oc5ccccc5c4C[C@@]4(O)[C@@H](C2)N(CC2CC2)CC[C@]314`, the parasite load remaining in assay [1] is 33.1% (inactive). The molecule also returned a viability in assay [1] of 94%. Moreover, the fold change in assay [2] (stronger effect = lower value) is 0.915 (inactive); in assay [2] (setting [7]) it was 0.462. The cell count in assay [2] (setting [8]) stood at 9980; in assay [2] (setting [9]), 10900. In addition, the z-score in assay [3] (setting [10]) was -0.602 (inactive); in assay [3] (setting [11]), 0.281; in assay [4], -0.095 (inactive).

For `COCC1OC(=O)c2coc3c2[C@@]1(C)C1=C(C3=O)[C@@H]2CCC(=O)[C@@]2(C)CC1OC(C)=O` (stereo not given in full), the results for the fold change in assay [2] (setting [12]) and in assay [2] (setting [7]) were 0.933 (inactive) and 0.632, respectively. Moreover, the values for the cell count in assay [2] (setting [8]) and in assay [2] (setting [9]) were 3850 and 4130, respectively. In addition, the results for the z-score in assay [3] (setting [10]) and in assay [3] (setting [11]) were 3.45 (active) and -0.534, respectively.

`CC1C=CC=CCCC=CC=CC=CC=CC(OC2OC(C)C(O)C(N)C2O)CC2O[C@@](O)(CC(O)C(O)CCC(O)CC(O)CC(O)CC(=O)OC(C)C(C)C1O)CC(O)C2C(=O)O` (stereo not given in full): the fold change was 0.946 (inactive) in assay [2] (setting [12]) and 1.01 in assay [2] (setting [7]). In addition, the cell count in assay [2] (setting [8]) was found to be 7910; in assay [2] (setting [9]), 8370. Further, the z-score in assay [3] (setting [10]) is 0.0382 (inactive); in assay [3] (setting [11]), 0.415.

Regarding `C[C@]12NC(Cc3ccccc31)c1ccccc12`, the fold change in assay [2] (stronger effect = lower value) is 0.981 (inactive); in assay [2] (setting [7]), 0.318. Further, the cell count in assay [2] (setting [8]) worked out at 8080; in assay [2] (setting [9]) it was 8230. The z-score in assay [3] (setting [10]) was -0.147 (inactive); in assay [3] (setting [11]) it was -0.0728.

Regarding `Oc1ccc(C2(c3ccc(O)cc3)CCCCC2)cc1`, the fold change was 0.911 (inactive) in assay [2] (stronger effect = lower value) and 0.41 in assay [2] (setting [7]). Besides, the cell count is 7610 in assay [2] (setting [8]) and 8350 in assay [2] (setting [9]). Moreover, the values for the z-score in assay [3] (setting [10]), in assay [3] (setting [11]) and in assay [4] were -0.617 (inactive), -0.22 and -1.9 (inactive), respectively.

On to `CC(Cc1ccccc1)NCCC(c1ccccc1)c1ccccc1` (stereo not given), for which the survival in assay [5] was 2.25 (inactive). Also, the parasite load remaining in assay [1] was 54.7% (inactive). Moreover, the viability in assay [1] came to 77.6%. Moreover, the fold change is 1.36 (inactive) in assay [2] (stronger effect = lower value) and 0.226 in assay [2] (setting [7]). Moreover, the cell count in assay [2] (setting [8]) was 3500; in assay [2] (setting [9]), 2580. The z-score is -0.835 (inactive) and -1.25 (inactive) in assay [3] (setting [10]); -0.134 and -0.319 in assay [3] (setting [11]); -2.66 (inactive) in assay [4].

For the molecule `O=C1CCC[C@@H]2[C@@H]3CCCN4CCC[C@H](CN12)[C@@H]34`, the figures for the fold change in assay [2] (setting [12]) and in assay [2] (setting [7]) were 0.961 (inactive) and 1.02, respectively. Also, the cell count turned out to be 9040 in assay [2] (setting [8]) and 9410 in assay [2] (setting [9]). Besides, the values for the z-score in assay [3] (setting [10]) and in assay [3] (setting [11]) were -0.296 (inactive) and 0.336, respectively.

`CCc1cc2c(s1)-n1c(C)nnc1CN=C2c1ccccc1Cl`: the fold change is 0.948 (inactive) in assay [2] (stronger effect = lower value) and 0.493 in assay [2] (setting [7]). The figures for the cell count in assay [2] (setting [8]) and in assay [2] (setting [9]) were 8260 and 8710, respectively. For the same molecule, the z-score was -0.248 (inactive) in assay [3] (setting [10]) and -0.187 in assay [3] (setting [11]).

Turning to `Cc1nc(-c2ccccn2)nc(NCCc2ccccc2)c1Cl`, the fold change in assay [2] (stronger effect = lower value) is 0.975 (inactive); in assay [2] (setting [7]), 0.693. The cell count in assay [2] (setting [8]) is 3090; in assay [2] (setting [9]), 3170. For the same molecule, the z-score in assay [3] (setting [10]) is -0.0148; in assay [3] (setting [11]), 3.58; in assay [4] it was -2.29 (inactive).

Consider `CC(=O)O[C@H]1CC[C@@]2(C)C(=CC[C@@H]3[C@@H]2CC[C@]2(C)C(=O)CC[C@@H]32)C1`, for which the survival in assay [5] was 0.583 (inactive). Further, the parasite load remaining in assay [1] was 73.2% (inactive). Further, in assay [1], the viability was found to be 93.1%. Besides, the results for the fold change in assay [2] (stronger effect = lower value) and in assay [2] (setting [7]) were 0.892 (inactive) and 1.2, respectively. Besides, the cell count in assay [2] (setting [8]) stood at 9250; in assay [2] (setting [9]), 10400. The z-score in assay [3] (setting [10]) is 0.711 (inactive); in assay [3] (setting [11]), -0.302. In assay [6], the luciferase signal is 56 AU (inactive).

As to `C[C@H]1CN(C2CCC(C#N)(c3ccc(F)cc3)CC2)CC[C@@]1(C(=O)O)c1ccccc1` (stereo not given in full), in assay [1], the parasite load remaining was 36.7% (inactive). The viability in assay [1] came to 68%. The fold change in assay [2] (stronger effect = lower value) is 0.857 (inactive); in assay [2] (setting [7]) it was 1.09. Moreover, the cell count is 9640 in assay [2] (setting [8]) and 11200 in assay [2] (setting [9]). For the same molecule, the z-score is 0.032 (inactive) in assay [3] (setting [10]), 0.209 in assay [3] (setting [11]) and 0.74 (inactive) in assay [4].

Turning to `C[C@]12CCC(O)C[C@@H]1CC[C@@H]1[C@H]2CC[C@]2(C)C(=O)CC[C@@H]12` (stereo not given in full), the fold change in assay [2] (stronger effect = lower value) was 0.933 (inactive); in assay [2] (setting [7]) it was 1.48. Moreover, the figures for the cell count in assay [2] (setting [8]) and in assay [2] (setting [9]) were 7540 and 8080, respectively. The values for the z-score in assay [3] (setting [10]) and in assay [3] (setting [11]) were -0.116 (inactive) and -0.417, respectively.

As for `C=CCN1CC[C@]23c4c5ccc(O)c4O[C@H]2/C(=N/N=C2\CC[C@@]4(O)[C@H]6Cc7ccc(O)c8c7[C@@]4(CCN6CC=C)[C@H]2O8)CC[C@@]3(O)[C@H]1C5`, in assay [1], the parasite load remaining was 8.58% (inactive). For the same molecule, the viability in assay [1] stood at 59%. In addition, the fold change in assay [2] (stronger effect = lower value) was 0.791 (inactive); in assay [2] (setting [7]) it was 1.27. Also, the cell count came out at 7760 in assay [2] (setting [8]) and 9820 in assay [2] (setting [9]). Also, the z-score in assay [3] (setting [10]) is -0.547 (inactive); in assay [3] (setting [11]), -0.931; in assay [4], -1.6 (inactive).
